Assay outcomes: PubChem BioAssay, National Center for Advancing Translational Sciences (NCATS)
PLK1 PBD block: qHTS for Inhibitors of PLK1-PDB (polo-like kinase 1 - polo-box domain): Primary Screen. Serine/threonine-protein kinase PLK1 (Homo sapiens), P53350. Plk1 PBD binding of FITC phosphopeptide, fluorescence polarization. Potency, µM, for inactives: max response, negative = inhibition, usual class: inhibitors. 360,000 tested, 2.8% active. AID 720504, 2013; further: potency means the concentration at half of the fitted maximal effect; series mostly up to about 57 µM; on the % scale 0 is the no-effect control and ±100 the full control effect; nearly all actives have a fitted effect of over 65% in size
Target sequence (P53350 whole entry, looked up, the tested form may be a part): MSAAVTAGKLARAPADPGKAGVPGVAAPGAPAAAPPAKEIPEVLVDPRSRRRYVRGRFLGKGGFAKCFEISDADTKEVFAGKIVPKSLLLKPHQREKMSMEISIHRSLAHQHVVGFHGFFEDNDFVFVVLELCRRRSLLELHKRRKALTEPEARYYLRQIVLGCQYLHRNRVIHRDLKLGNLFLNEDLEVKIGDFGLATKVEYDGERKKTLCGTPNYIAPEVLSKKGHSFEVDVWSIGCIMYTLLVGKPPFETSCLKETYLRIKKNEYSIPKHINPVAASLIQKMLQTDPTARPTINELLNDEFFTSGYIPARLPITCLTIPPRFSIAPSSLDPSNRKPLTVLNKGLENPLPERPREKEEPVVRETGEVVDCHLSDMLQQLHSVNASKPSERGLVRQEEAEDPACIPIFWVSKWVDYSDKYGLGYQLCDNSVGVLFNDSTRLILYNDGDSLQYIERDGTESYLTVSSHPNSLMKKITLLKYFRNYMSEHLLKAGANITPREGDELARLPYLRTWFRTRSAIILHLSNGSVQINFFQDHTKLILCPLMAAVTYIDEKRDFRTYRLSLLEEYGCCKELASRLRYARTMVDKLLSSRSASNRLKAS
Tau fibril FP: qHTS for Inhibitors of Tau Fibril Formation, Fluorescence Polarization. Microtubule-associated protein tau (Homo sapiens), P10636. K18 P301L tau heparin fibrillization, Alexa594 FP, 6 h. Potency, µM (titrated, usually from 57.7 µM), inactives show at the top dose activity, negative = inhibition, usual class: inhibitors. 280,000 tested, 0.39% active; further: potency means the concentration at half of the fitted maximal effect; on the % scale 0 is the no-effect control and ±100 the full control effect; nearly all actives have a fitted effect of over 55% in size
Target sequence (P10636 561-689 P618L limits assumed): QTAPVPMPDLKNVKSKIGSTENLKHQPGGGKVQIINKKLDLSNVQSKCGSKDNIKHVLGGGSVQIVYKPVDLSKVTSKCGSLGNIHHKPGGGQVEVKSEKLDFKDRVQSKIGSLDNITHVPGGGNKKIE
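Human tau K18 […] P301L fragment, 15 uM unlabeled plus 0.24 uM Alexa 594-labeled tau (final), with compound and 20 uM heparin in 100 mM sodium acetate pH 7; 6 hr at 37 C, then Alexa 594 FP read.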
Tau fibril ThT: qHTS for Inhibitors of Tau Fibril Formation, Thioflavin T Binding; recombinant tau K18 P301L, heparin-induced fibrillization, ThT fluorescence; Microtubule-associated protein tau (Homo sapiens), P10636; Potency, µM (highest dose often 57.4 µM), without a hit: at the highest dose activity, negative = inhibition, usual class: inhibitors; 270,000 tested, 2.1% active; further: potency means the concentration at half of the fitted maximal effect; on the % scale 0 is the no-effect control and ±100 the full control effect; nearly all actives have a fitted effect of over 55% in size
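Heparin-induced fibrillization of the P301L-mutant K18 repeat-domain fragment of human tau was followed by ThT binding in quantitative high-throughput format.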
Tau fluor counter: Counterscreen qHTS for Inhibitors of Tau Fibril Formation, Fluorescence Polarization. tau K18 P301L Alexa594 fluorescence, heparin fibrillization. Potency, µM (doses to about 57.7 µM), for inactives: at the top dose activity change, negative = decrease. 280,000 tested, 0.93% active; further: potency means the concentration at half of the fitted maximal effect; on the % scale 0 is the no-effect control and ±100 the full control effect; nearly all actives have a fitted effect of over 55% in size
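Human tau K18 P301L (15 uM unlabeled, 0.24 uM Alexa 594-labeled) in 100 mM sodium acetate pH 7 with 20 uM heparin, 6 hr at 37 C. ThT 30 uM added, 1 hr ambient; Alexa 594 FP and total fluorescence read at 555/632 nm.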
Sfp inh: qHTS Assay for Inhibitors of Bacillus subtilis Sfp phosphopantetheinyl transferase (PPTase); 4'-phosphopantetheinyl transferase ffp (Bacillus subtilis), Q9F4F7; Biochemical Sfp PPTase activity, qHTS; Potency, µM, for inactives: largest response in the series, negative = inhibition, hits mostly inhibitors; 310,000 tested, 3.5% active;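 further: the enzyme is Sfp with the accession as filed and its product quenches rhodamine fluorescence; potency means the concentration at half of the fitted maximal effect; 0% = enzyme reaction without inhibitor and -100% = no enzyme wells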
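With Hepes-Na pH 7.6 buffer containing 10 mM MgCl2, Sfp (15 nM) modified BHQ-2-YbbR (12.5 uM) using rhodamine-CoA (5 uM). Two reads 30 minutes apart at 525/598 nm yielded each well's rate.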
VDR inhibitor: Inhibitors of the vitamin D receptor (VDR): qHTS. 400,000 tested, 0.93% active. Vitamin D3 receptor (Homo sapiens), P11473. VDR-SRC2-3 peptide fluorescence polarization, 2 h. Potency, µM, for inactives: max response, negative = inhibition, most hits filed as inhibitors. AID 504847, 2011; further: potency means the concentration at half of the fitted maximal effect; on the % scale 0 is the no-effect control and ±100 the full control effect
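The screen uses fluorescence polarization to detect compounds that interfere with recruitment of the SRC2-3 coactivator peptide to VDR; plates are read after 2 h at room temperature.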
Tau TEM fibril: Transmission Electron Microscopy Assay for Inhibitors of Tau Fibrillization | shares compounds with Tau fibril ThT | recombinant tau K18 P301L fibrillization, TEM grading; active compounds read high | fibril grade (0 = clumped fibrils, 4 = only tiny pieces) (no concentration beside the values) | 45 tested, 70% active | AID 1719, 2009;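 active means compounds whose electron micrographs showed tau fibrils broken into shorter filaments or fragments, graded high on fibril breakup; inconclusive means micrographs gave an unclear fibril picture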
tau fibril sed: Sedimentation Assay for Inhibitors of Tau Fibrillization; 110 tested, 50% active; inhibition, % at 100 µM; shares compounds with Tau fibril ThT; recombinant tau K18 P301L (four-repeat tau fragment), sedimentation SDS-PAGE densitometry; in the data active means inhibition above about 40%; inconclusive means no clear call, values can overlap the other calls; inactive means below about 18%
* = called active by the depositor; [ ] = dose if it differs, or a comment. Only some compounds are listed: those with a hit (about 6% of all), similar ones and a draw of the others. Unless noted, the call rests on the fitted dose curve; in most records, active means well fitted curve in the direction sought with a large enough effect; inconclusive means small, poorly fitted or top-dose-only effect, or another doubt; inactive means no such curve, though single readings can be large; an effect the other way counts as inactive or inconclusive.

For CC(C(=O)Nc1cc([N+](=O)[O-])ccc1Cl)N1CCN(c2ccc(O)cc2)CC1 (stereo not given) the results were PLK1 PBD block -11%, Tau fibril FP 1%, Tau fibril ThT inconclusive, Tau fluor counter -25%, Sfp inh 56µM* and VDR inhibitor -21%.
Screening Cc1ccc(/C=N/c2sc3c(c2C#N)CCC3)s1 returned PLK1 PBD block -11%, Tau fibril FP -4%, Tau fibril ThT 2µM*, Tau fluor counter -25%, Sfp inh -7% and VDR inhibitor -3%.
`Cc1ccc(CSc2ccc(-c3cccs3)nn2)cc1` gave PLK1 PBD block 1%, Tau fibril FP inconclusive, Tau fibril ThT 3%, Tau fluor counter 3%, Sfp inh 8% and VDR inhibitor 3%.
Cc1cccc(C(=O)Nc2nnc(S(=O)(=O)N3CCOCC3)s2)c1 was read as PLK1 PBD block inconclusive, Tau fibril FP 5%, Tau fibril ThT 3.5µM*, Tau fluor counter -26%, Sfp inh 14% and VDR inhibitor -7%.
`O=C(O)CC1S/C(=N/N=C/c2ccc(-c3ccc(Cl)cc3[N+](=O)[O-])o2)NC1=O` (stereo not given) gave PLK1 PBD block 17µM*, Tau fibril FP 1.6µM*, Tau fibril ThT 1µM*, Tau fluor counter inconclusive, Sfp inh 40µM*, VDR inhibitor inconclusive, Tau TEM fibril 3* and tau fibril sed 74*.
Screening Nc1scc2c(C(=O)NCc3ccccc3)nn(-c3ccccc3)c(=O)c12 returned tau fibril sed 54*.
For O=C(NNc1c2ccccc2nc2ccccc12)c1ccc(Cl)cc1 the results were PLK1 PBD block -7%, Sfp inh -17% and VDR inhibitor 5%.
Screening Cn1cc(SCC(N)=O)c2ccccc21 returned PLK1 PBD block -5%, Tau fibril FP 3%, Tau fibril ThT 1%, Tau fluor counter -4%, Sfp inh 14% and VDR inhibitor -18%.
Screening COc1cccc(Cn2nnc(C(=O)NCc3ccc(Cl)cc3Cl)c2N)c1 returned Tau fibril FP inconclusive, Tau fibril ThT -1%, Tau fluor counter -9% and VDR inhibitor -4%.
`O=c1cc(-c2ccc(O)cc2)oc2c(O)c(O)c(O)c(O)c12` gave PLK1 PBD block -25%, Tau fibril FP inconclusive, Tau fibril ThT 14µM*, Tau fluor counter inconclusive, Sfp inh 4.5µM* and VDR inhibitor -28%.
For O=C(CSc1n[nH]c(=O)n1-c1ccccc1)N1CCOCC1 the results were PLK1 PBD block -10%, Sfp inh -5% and VDR inhibitor -24%.
Screening Cc1ccc(Cl)cc1N(C)C(=O)c1sc2nc3n(c(=O)c2c1C)CCCC3 returned Tau fibril FP inconclusive, Tau fibril ThT inconclusive, Tau fluor counter -23% and VDR inhibitor -8%.
CCCC(=O)N(c1ccc2oc3c(c2c1)CCCC3)S(=O)(=O)c1cc(C)ccc1C was read as Tau fibril FP -8%, Tau fibril ThT inconclusive, Tau fluor counter -20% and VDR inhibitor 7%.
Screening NC(=O)CC(NC(=O)Cc1ccc(Cl)cc1)c1ccc(NCc2ccccc2)c([N+](=O)[O-])c1 (stereo not given) returned PLK1 PBD block -1%, Tau fibril FP -2%, Tau fibril ThT -1%, Tau fluor counter 8%, Sfp inh 23% and VDR inhibitor -16%.
`Brc1ccc(C2=Nn3c(Cn4nnc5ccccc54)nnc3SC2)cc1` gave PLK1 PBD block 12µM*, Tau fibril FP 0%, Tau fibril ThT -8%, Tau fluor counter -1%, Sfp inh 28µM* and VDR inhibitor inconclusive.
Screening O=C(c1[nH]c(C(F)(F)F)nc1-c1ccccc1)N1CCN(c2cccc(C(F)(F)F)n2)CC1 returned PLK1 PBD block 0%.
Nc1scc2c(C(=O)O)nn(-c3ccccc3)c(=O)c12 was read as VDR inhibitor inconclusive and tau fibril sed 84*.
COc1ccc(-c2cnc(N)n2CC2CCCO2)cc1 (stereo not given) was read as PLK1 PBD block 27µM*, Tau fibril FP 3%, Tau fibril ThT 1%, Tau fluor counter 3%, Sfp inh -8% and VDR inhibitor 7%.
CCCOC(=O)c1cc(-c2ccc(C=O)o2)ccc1Cl was read as PLK1 PBD block -6%, Tau fibril FP 0%, Tau fibril ThT -15%, Tau fluor counter -9%, Sfp inh -19% and VDR inhibitor -25%.
CSc1nc(=NC(C)=O)ss1 was read as PLK1 PBD block 7.9µM*, Tau fibril FP inconclusive, Tau fibril ThT 25µM*, Tau fluor counter -22%, Sfp inh 4.5µM* and VDR inhibitor inconclusive.
`Nc1c(-c2ccccc2)cc[nH]c1=O` gave tau fibril sed 9.
For N#Cc1cccc(NC(=O)c2ccc3c(c2)N(Cc2cccc(Cl)c2)C(=O)c2ccccc2S3(=O)=O)c1 the results were Tau fibril FP 13µM*, Tau fibril ThT 16%, Tau fluor counter -22%, VDR inhibitor 6% and tau fibril sed 4.
Cc1cccc(N2C(=O)CC(Sc3nc(C)cc(C)n3)C2=O)c1 (stereo not given) was read as PLK1 PBD block -19%, Tau fibril FP -10%, Tau fibril ThT -13%, Tau fluor counter -7%, Sfp inh -2% and VDR inhibitor -5%.
`CCOC(=O)c1nn(-c2ccc(Cl)cc2)c(=O)c2c(N)scc12` gave tau fibril sed 62*.
`O=C(Cn1c(=O)c(CNc2ccccc2)cc2cc3c(cc21)OCCO3)Nc1ccccc1Cl` gave Tau fibril FP inconclusive, Tau fibril ThT 8.9µM*, Tau fluor counter inconclusive, VDR inhibitor -1%, Tau TEM fibril 0 and tau fibril sed 62*.
`COc1ccc2[nH]c(=O)c(CNc3cccc(C)c3)cc2c1` gave PLK1 PBD block -3%, Tau fibril FP 6%, Tau fibril ThT -8%, Tau fluor counter -2%, Sfp inh 10µM*, VDR inhibitor -2%, Tau TEM fibril 4* and tau fibril sed 85*.
